In PubChem BioAssay (Tox21):
Records with an inconclusive call do not appear. The source made the active and inactive calls. Unless noted, calls come from the whole dose curve; as a rule, active = well fitted curve in the direction sought with a large enough effect in the repeat runs; inconclusive = weak or mixed curves; inactive = no such curve, though single readings can be large; an effect the other way counts as inactive or inconclusive.

How the values were obtained:
[1] = qHTS assay for small molecule agonists of the p53 signaling pathway (AID 651631; calls by dose curve; note: nearly all actives have a fitted effect of over 15% in size)
Summary of the method: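 Readout was fluorescence from the LiveBLAzer FRET substrate, applied for 2 h at room temperature after 16 h compound exposure at 37 °C. Cells were the p53RE-bla HCT-116 line, with beta-lactamase driven by p53 response elements.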

[2] = qHTS assay for small molecules that induce genotoxicity in human embryonic kidney cells expressing luciferase-tagged ATAD5 (AID 651632); note: nearly all actives have a fitted effect of over 15% in size
Summary of the method: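 Cells were seeded at 2,000 per well, dosed with compound, and incubated 16 hr at 37C in 5% CO2. Luciferase activity was then quantified after a 30 min room-temperature incubation with Amplite.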

[3] = qHTS assay for small molecule agonists of the p53 signaling pathway - cell viability (AID 651633; calls by dose curve; note: series mostly up to about 83 µM; nearly all actives have a fitted effect of over 30% in size)
Summary of the method: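 p53RE-bla cells, seeded at 4,000 per well and rested 5 h at 37 C/5% CO2, received compounds in DMSO for 16 h at 37 C. CellTiter-Glo was then added, and luminescence was read after 30 min at room temperature to gauge cytotoxicity.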

[4] = qHTS assay for small molecules that induce genotoxicity in human embryonic kidney cells expressing luciferase-tagged ATAD5 - cell viability (AID 651634; calls by dose curve; note: nearly all actives have a fitted effect of over 25% in size)
Summary of the method: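 Cells (HEK293T, luciferase-tagged ATAD5) are seeded at 2,000 per well, dosed with compound or DMSO vehicle, and incubated 15.5 hr at 37C and 5% CO2. CellTiter-Fluor is added for 30 min before fluorescence is measured.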

[5] = qHTS assay for small molecule disruptors of the mitochondrial membrane potential - cell viability (AID 720634; calls by dose curve;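 note: human HepG2 liver cancer cells; series mostly up to about 83 µM; nearly all actives have a fitted effect of over 20% in size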)
Summary of the method: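 Cytotoxicity was measured by ATP quantitation in HepG2 wells that had first been treated with compound for 1 hr and stained with m-MPI dye; CellTiter-Glo incubation was 30 min at room temperature.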

[6] = qHTS assay for small molecule disruptors of the mitochondrial membrane potential (AID 720635)
Summary of the method: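 HepG2 cells (2,000/well) attached overnight at 37C, then took compound for 1 hr at 37C, 5% CO2. Mito-MPS dye was added for 30 min; fluorescence was read at 490/535 nm (monomers) and 540/590 nm (aggregates).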

[7] = qHTS assay to test for compound auto fluorescence at 590 nm (red) in HepG2 cells (AID 720674)
Summary of the method: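 Intrinsic compound fluorescence in the red window (Ex/Em 540/590 nm) is measured in attached HepG2 cells exposed for 1 hr, DMSO vehicle as baseline, benchmarked to Rose Bengal sodium.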

[8] = qHTS assay to test for compound auto fluorescence at 535 nm (green) in HepG2 cells (AID 720675)
[9] = qHTS assay to test for compound auto fluorescence at 460 nm (blue) in HEK293 cells (AID 720678)
Summary of the method: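 Cells were seeded and left to adhere for 4-5 hr at 37C. Compounds were then pin-transferred. After an overnight incubation at 37C under 5% CO2, intrinsic fluorescence at 405/460 nm was measured and referenced to triamterene.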

[10] = qHTS assay to test for compound auto fluorescence at 590 nm (red) in HEK293 cells (AID 720679)
Summary of the method: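 Each well held 2,000 HEK293 cells in medium containing 10% dialyzed FBS. Following 4-5 hr attachment at 37C, 23 nL test compound or DMSO was added; plates sat overnight, and red fluorescence (540/590nm) was recorded.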

[11] = qHTS assay to test for compound auto fluorescence at 535 nm (green) in HEK293 cells (AID 720680)
[12] = qHTS assay to test for compound auto fluorescence at 460 nm (blue) in HEK293 cell free culture (AID 720681)
Summary of the method: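 Test compounds were pinned into cell-free culture medium (DMEM with 10% FBS) and fluorescence was read directly at Ex/Em 405/460 nm. Signals were expressed as fluorescence equivalents of triamterene, with DMSO vehicle as control.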

[13] = qHTS assay to test for compound auto fluorescence at 535 nm (green) in HEK293 cell free culture (AID 720682)
Summary of the method: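 Compounds were pin-transferred into cell-free DMEM with 10% FBS, and green fluorescence was read at excitation 485 nm and emission 535 nm. Intensities were expressed as fluorescein-equivalent values.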

[14] = qHTS assay to test for compound auto fluorescence at 590 nm (red) in HEK293 cell free culture (AID 720683)
Summary of the method: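 Tox21 10K library compounds were pinned into cell-free DMEM with 10% FBS and fluorescence was read at excitation 540 nm. Activity is expressed as Rose Bengal sodium equivalency.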

[15] = qHTS assay to test for compound auto fluorescence at 590 nm (red) in HepG2 cell free culture (AID 720684)
Summary of the method: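 Ex 540 / Em 590 nm read of compound in cell-free MEM (10% FBS). Rose Bengal sodium reference.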

[16] = qHTS assay to test for compound auto fluorescence at 460 nm (blue) in HepG2 cell free culture (AID 720685)
Summary of the method: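 Cell-free plates of MEM plus 10% FBS received 23 nL compound or DMSO vehicle; blue-channel (405/460 nm) intensity scored against triamterene as reference fluorophore.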

[17] = qHTS assay to test for compound auto fluorescence at 535 nm (green) in HepG2 cell free culture (AID 720686)
[18] = qHTS assay to test for compound auto fluorescence at 460 nm (blue) in HepG2 cells (AID 720687)
Summary of the method: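 Cells (2,000/well in MEM with 10% FBS) attached overnight at 37 C, then were exposed to compound or DMSO for 1 hr at 37 C, 5% CO2. Fluorescence read at Ex/Em 405/460 nm, expressed as triamterene-equivalent signal.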

[19] = molecular target: Glucocorticoid receptor (Homo sapiens) (UniProt P04150); assay: qHTS assay to identify small molecule agonists of the glucocorticoid receptor (GR) signaling pathway (AID 720691; active = well fitted activation curve with a large enough effect in the signal ratio in the repeat runs, not every such curve was filed as active; the % refers to the signal ratio)
Summary of the method: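 Steps: seed GR-bla HeLa cells, incubate 4 h at 37 C/5% CO2; pin-transfer DMSO-dissolved compounds; incubate 18 h at 37 C; add LiveBLAzer B/G FRET substrate; after 2 h at room temperature, measure fluorescence.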

[20] = molecular target: Glucocorticoid receptor (Homo sapiens) (UniProt P04150); assay: qHTS assay to identify small molecule antagonists of the glucocorticoid receptor (GR) signaling pathway (AID 720692; active = well fitted inhibition curve with a large enough effect in the signal ratio in the repeat runs, not every such curve was filed as active; the % refers to the signal ratio)
Summary of the method: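 Antagonism was scored as loss of dexamethasone-driven (5 nM final) reporter signal in HeLa cells bearing a glucocorticoid response element–beta-lactamase construct, after 18 h compound exposure at 37 C and 2 h FRET substrate loading.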
% is set by controls: 0 for no effect and ±100 for the full control effect.

Sequence of Glucocorticoid receptor (Homo sapiens) (P04150 whole entry, looked up): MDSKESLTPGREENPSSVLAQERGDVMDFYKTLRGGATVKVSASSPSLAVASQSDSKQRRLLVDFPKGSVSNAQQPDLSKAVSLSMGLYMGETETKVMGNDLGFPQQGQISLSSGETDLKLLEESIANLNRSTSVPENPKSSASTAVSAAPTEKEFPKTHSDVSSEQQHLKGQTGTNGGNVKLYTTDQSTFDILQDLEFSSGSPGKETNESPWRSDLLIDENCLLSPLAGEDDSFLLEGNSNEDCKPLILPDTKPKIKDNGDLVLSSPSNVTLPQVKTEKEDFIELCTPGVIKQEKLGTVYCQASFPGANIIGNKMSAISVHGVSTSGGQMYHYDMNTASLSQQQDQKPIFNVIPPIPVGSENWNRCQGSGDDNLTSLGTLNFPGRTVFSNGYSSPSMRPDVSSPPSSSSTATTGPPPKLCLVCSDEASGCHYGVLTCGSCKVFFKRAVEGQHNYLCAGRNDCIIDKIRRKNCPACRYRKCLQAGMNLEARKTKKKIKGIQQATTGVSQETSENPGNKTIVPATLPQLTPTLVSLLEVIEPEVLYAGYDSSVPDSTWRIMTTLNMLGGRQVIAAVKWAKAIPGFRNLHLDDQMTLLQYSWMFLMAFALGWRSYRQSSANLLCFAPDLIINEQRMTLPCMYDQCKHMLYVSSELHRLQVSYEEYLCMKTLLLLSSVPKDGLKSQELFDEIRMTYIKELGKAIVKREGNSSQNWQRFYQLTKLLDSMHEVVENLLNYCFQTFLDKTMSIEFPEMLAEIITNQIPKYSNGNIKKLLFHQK

O=C(O)[C@H](O)c1ccccc1
inactive: outcome [1] | outcome [2] | outcome [3] | Potency [4] | outcome [5] | Potency [6] | outcome [7] | outcome [8] | outcome [9] | outcome [10] | outcome [11] | outcome [12] | outcome [13] | outcome [14] | outcome [15] | outcome [16] | outcome [17] | outcome [18]

NCc1ccc(S(N)(=O)=O)cc1
inactive: outcome [1] | outcome [2] | outcome [3] | Potency [4] | outcome [5] | Potency [6] | fluorescence, relative to Rose Bengal [7] -0.36% [at 18.6 µM] | fluorescence, % of fluorescein control [8] -0.119% [at 18.6 µM] | fluorescence, % of triamterene [9] 0.204% [at 18.6 µM] | fluorescence, % of fluorescent control [10] -0.0605% [at 18.6 µM] | fluorescence, % of fluorescein [11] 0.0433% [at 18.6 µM] | fluorescence, % of fluorescent control [12] 0.104% [at 18.6 µM] | activity change [13] -0.0097% [at 18.6 µM] | fluorescence, % of fluorescent control [14] 0.469% [at 18.6 µM] | fluorescence, % of Rose Bengal [15] 0.496% [at 18.6 µM] | fluorescence, % of fluorescent control [16] 0.0628% [at 18.6 µM] | fluorescence, % of fluorescein control [17] 0.0245% [at 18.6 µM] | fluorescence, % of fluorescent control [18] 0.0103% [at 18.6 µM]

CCCCCc1cccc(=O)o1
inactive: outcome [1] | outcome [2] | outcome [3] | Potency [4] | outcome [5] | Potency [6] | outcome [7] | outcome [8] | outcome [9] | outcome [10] | outcome [11] | outcome [12] | outcome [13] | outcome [14] | outcome [15] | outcome [16] | outcome [17]

C=CCCCCCCCCC(=O)OCCCC
inactive: outcome [1] | outcome [2] | outcome [3] | Potency [4] | outcome [5] | Potency [6] | outcome [7] | outcome [8] | outcome [9] | outcome [10] | outcome [11] | outcome [12] | outcome [13] | outcome [14] | outcome [15] | outcome [16] | outcome [17] | outcome [18]

O=C(Cl)c1ccccc1[N+](=O)[O-]
inactive: outcome [1] | outcome [2] | outcome [3] | Potency [4] | outcome [5] | Potency [6] | outcome [7] | outcome [8] | outcome [9] | outcome [10] | outcome [11] | outcome [12] | outcome [13] | outcome [14] | outcome [15] | outcome [16] | outcome [17] | outcome [18] | Potency [19]

COS(=O)(=O)O
inactive: outcome [1] | outcome [2] | outcome [3] | Potency [4] | outcome [5] | Potency [6] | outcome [7] | outcome [8] | outcome [9] | outcome [10] | outcome [11] | outcome [12] | outcome [13] | outcome [14] | outcome [15] | outcome [16] | outcome [17] | outcome [18]

CC(=O)OC1CCCCC1C(C)(C)C (stereo unspecified)
inactive: outcome [1] | outcome [2] | outcome [3] | Potency [4] | outcome [5] | Potency [6] | outcome [7] | outcome [8] | outcome [9] | outcome [10] | outcome [11] | outcome [12] | outcome [13] | outcome [14] | outcome [15] | outcome [16] | outcome [17] | outcome [18] | Potency [19]

CC1OCCC1=O (stereo unspecified)
inactive: outcome [1] | outcome [2] | outcome [3] | Potency [4] | outcome [5] | Potency [6] | outcome [7] | outcome [8] | outcome [9] | outcome [10] | outcome [11] | outcome [12] | outcome [13] | outcome [14] | outcome [15] | outcome [16] | outcome [17] | outcome [18] | Potency [19]

CC1(C)Cc2cccc(N)c2O1
inactive: outcome [1] | outcome [2] | outcome [3] | Potency [4] | outcome [5] | Potency [6] | outcome [7] | outcome [8] | outcome [9] | outcome [10] | outcome [11] | outcome [12] | outcome [13] | outcome [14] | outcome [15] | outcome [16] | outcome [17] | outcome [18] | Potency [19] | outcome [20]

Cc1c(N)cccc1Cl
inactive: outcome [1] | outcome [2] | outcome [3] | Potency [4] | outcome [5] | Potency [6] | outcome [7] | outcome [8] | outcome [9] | outcome [10] | outcome [11] | outcome [12] | outcome [13] | outcome [14] | outcome [15] | outcome [16] | outcome [17] | outcome [18] | Potency [19] | outcome [20]

O=Cc1cc2ccccc2o1
inactive: outcome [1] | outcome [2] | outcome [3] | Potency [4] | outcome [5] | Potency [6] | outcome [7] | outcome [8] | outcome [9] | outcome [10] | outcome [11] | outcome [12] | outcome [13] | outcome [14] | outcome [15] | outcome [16] | outcome [17] | outcome [18] | Potency [19]

C=CCSSCCC
inactive: outcome [1] | outcome [2] | outcome [3] | Potency [4] | outcome [5] | Potency [6] | outcome [7] | outcome [8] | outcome [9] | outcome [10] | outcome [11] | outcome [12] | outcome [13] | outcome [14] | outcome [15] | outcome [16] | outcome [17] | outcome [18] | Potency [19]

CC(C)COC(=O)c1ccccc1
inactive: outcome [1] | outcome [2] | outcome [3] | Potency [4] | outcome [5] | Potency [6] | outcome [7] | outcome [8] | outcome [9] | outcome [10] | outcome [11] | outcome [12] | outcome [13] | outcome [14] | outcome [15] | outcome [16] | outcome [17] | outcome [18] | Potency [19]

CCCCCCCCCCCCCCCCCCOCCO
inactive: outcome [1] | outcome [2] | outcome [3] | Potency [4] | outcome [5] | Potency [6] | fluorescence, relative to Rose Bengal [7] 0.105% [at 18.6 µM] | fluorescence, % of fluorescein control [8] 0.0331% [at 18.6 µM] | fluorescence, % of triamterene [9] -0.176% [at 18.6 µM] | fluorescence, % of fluorescent control [10] -0.175% [at 18.6 µM] | fluorescence, % of fluorescein [11] -0.0578% [at 18.6 µM] | fluorescence, % of fluorescent control [12] -0.0158% [at 18.6 µM] | activity change [13] -0.0191% [at 18.6 µM] | fluorescence, % of fluorescent control [14] 0.138% [at 18.6 µM] | fluorescence, % of Rose Bengal [15] -0.0112% [at 18.6 µM] | fluorescence, % of fluorescent control [16] 0.0125% [at 18.6 µM] | fluorescence, % of fluorescein control [17] -0.0027% [at 18.6 µM] | fluorescence, % of fluorescent control [18] 0.0321% [at 18.6 µM] | Potency [19]

OC[C@H]1O[C@@H](O[C@@H]2[C@@H](CO)O[C@](O)(CO)[C@H]2O)[C@H](O)[C@@H](O)[C@H]1O
inactive: outcome [1] | outcome [2] | outcome [3] | Potency [4] | outcome [5] | Potency [6] | outcome [7] | outcome [8] | outcome [9] | outcome [10] | outcome [11] | outcome [12] | outcome [13] | outcome [14] | outcome [15] | outcome [16] | outcome [17] | outcome [18] | Potency [19]
